From PubChem BioAssay (NCI)
This is part of a sample that, as a whole, favours compounds with a hit. Of some 79,000 tested, about 15% had one in any assay. Activity calls are given as the source filed them. Cut-off read from the data, not from the text of the source: active = growth inhibition above about 70%; inactive = the rest.

Columns and labels:
[1] = NCI Yeast Anticancer Drug Screen. Data for the rad50 strain (AID 155);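 note: 0% = growth of vehicle-only cultures of the same strain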; conditions: S. cerevisiae rad50 strain growth inhibition; at 50.0 µM; active compounds read high
Summary of the method: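 Inhibition values express reduced yeast growth in compound-treated cultures relative to vehicle-treated controls.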

[2] = NCI Yeast Anticancer Drug Screen. Data for the mec2-1 strain (AID 157); conditions: S. cerevisiae mec2-1 strain, at 50.0 µM, active compounds read high
Summary of the method: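 Mutant yeast (mec2-1) grown with compound; growth inhibition relative to vehicle control reported.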

[3] = NCI Yeast Anticancer Drug Screen. Data for the sgs1 mgt1 strain (AID 161);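 note: 0% = growth of cultures given vehicle only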; conditions: S. cerevisiae sgs1 mgt1 strain, at 50.0 µM, active compounds read high
Summary of the method: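 Yeast cells carrying a defined DNA-repair defect were exposed to test compounds. Growth inhibition was measured relative to vehicle-treated controls.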

[4] = NCI Yeast Anticancer Drug Screen. Data for the cln2 rad14 strain (AID 165);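 note: 0% = growth equal to vehicle treated cultures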; conditions: S. cerevisiae cln2 rad14 strain, at 50.0 µM, active compounds read high
Summary of the method: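 Readout is yeast growth inhibition versus vehicle-treated controls, using a strain with cln2 and rad14 alterations exposed to compound.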

[5] = NCI Yeast Anticancer Drug Screen. Data for the bub3 strain (AID 167); conditions: S. cerevisiae bub3 mutant strain, at 50.0 µM, active compounds read high
Summary of the method: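 Steps: expose the mutant yeast strain to compound; grow alongside vehicle-treated cultures; measure growth; express inhibition against the vehicle cultures.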

[6] = NCI Yeast Anticancer Drug Screen. Data for the mlh1 rad18 strain (AID 175); conditions: S. cerevisiae mlh1 rad18 strain growth inhibition; at 50.0 µM; active compounds read high
Summary of the method: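 Genetically defined yeast (DNA repair-deficient) exposed to compounds; growth inhibition determined relative to vehicle.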

Measured: growth inhibition

CC(C)NC(=O)OCc1c(COC(=O)NC(C)C)c(S(=O)c2ccccc2)n2c1CCC2 (configuration not stated)
inactive: [1] 12.6% | [2] 5.3% | [3] 9.05% | [4] -27.1% | [5] 18.6% | [6] -6.4%

COC(=O)C(C)Oc1ccccc1 (configuration not stated)
inactive: [1] 2.35% | [2] -28.2% | [3] -9.4% | [4] -4.8% | [5] -10% | [6] -18.5%

CC(=O)CC(=O)OC1CC(C)CCC1C(C)C (configuration not stated)
inactive: [1] 12.2% | [2] -24.4% | [3] -6.25% | [4] 15.3% | [5] -26.1% | [6] 23.1%

CNC(=O)CN(CC(N)=O)C(=O)NC
inactive: [1] -29.5% | [2] -20.3% | [3] -27.6% | [4] 0.65% | [5] -23% | [6] -35%

O=C(Nc1ccccc1Cl)OCCOc1ccccc1
inactive: [1] -3.7% | [2] 10.1% | [3] 11.3% | [4] -19.1% | [5] 17.2% | [6] 14.7%

CCOC(=O)C1(C(=O)OCC)CC1c1ccccc1 (configuration not stated)
inactive: [1] 4.6% | [2] -32.5% | [3] 5.5% | [4] -0.6% | [5] -11.7% | [6] -3.2%

CCN(CC)CCCNc1cc(O)cc2cccnc12
inactive: [1] -1.5% | [2] 5% | [3] 26.6% | [4] 2.6% | [5] 2.3% | [6] -0.35%

O=C(CC(c1ccccc1)C1CCCC1=O)c1ccccc1 (configuration not stated)
inactive: [1] 11.1% | [2] 1.65% | [3] 17.6% | [4] -21.3% | [5] 6.1% | [6] 17.1%

CC(C)(C)N[P+](Cc1ccccc1)(NC(C)(C)C)c1ccccc1
inactive: [1] 33.1% | [2] 10.9% | [3] 62% | [4] -9.7% | [5] 3.65% | [6] 8.9%

CC1CC=C2CCCCC2(C)C1C (configuration not stated)
inactive: [1] 8.7% | [2] 13.7% | [3] 16.2% | [4] -30.9% | [5] -40.6% | [6] 3.7%

Cc1c([N+](=O)[O-])ccn1C
inactive: [1] -1.55% | [2] 10.9% | [3] -5.7% | [4] 9.25% | [5] 7.2% | [6] -3.7%

CCOC(=O)C1(C)CCCC1=O (configuration not stated)
inactive: [1] 13.8% | [2] -8.6% | [3] 3.95% | [4] 6.95% | [5] 2.6% | [6] -0.4%

C/C(=N/OC(=O)c1cccc2c(=O)c3ccccc3[nH]c12)[C@H]1CC[C@H]2[C@@H]3CCC4=C/C(=N/OC(=O)c5cccc6c(=O)c7ccccc7[nH]c56)CC[C@]4(C)[C@H]3CC[C@]12C
inactive: [1] 29.4% | [2] 38% | [3] 66.5% | [4] 28.4% | [5] 48.9% | [6] 36.5%

CCOc1ccc(-c2nnc(Nc3ccc(S(=O)(=O)N4CCCCC4)cc3)s2)cc1
inactive: [1] 10.3% | [2] 9.6% | [3] 13.7% | [4] -38% | [5] -2.15% | [6] 16.7%

Cc1coc2c1C1OC(=O)C3(C/C=C\C(C)C2)OC13 (configuration not stated)
inactive: [1] 0.15% | [2] -32.6% | [3] -2.55% | [4] -6.3% | [5] -13.9% | [6] -5.95%

CC(C)CCC[C@@H](C)[C@H]1CC[C@H]2[C@@H]3C[C@@H](O)[C@@]4(O)C[C@@H](O)CC[C@]4(C)[C@H]3CC[C@]12C
inactive: [1] 27.6% | [2] 8.65% | [3] 14.1% | [4] -12.4% | [5] -7.25% | [6] 19.5%

CC(=O)Nc1ccc(-c2nnc(SCC(=O)Nc3cccc(C)c3)o2)cc1
inactive: [1] 5.2% | [2] 14.7% | [3] 32% | [4] 24% | [5] 9.7% | [6] -7.75%

Cn1ncc2c(NN)nc(Cl)nc21
inactive: [1] 8.6% | [2] -18.7% | [3] -4.55% | [4] -18.4% | [5] -14.8% | [6] 7%

Cc1ccc(Cl)cc1NC(=O)C(C)Oc1ccccc1 (configuration not stated)
inactive: [1] 4.45% | [2] -1.85% | [3] -2% | [4] -4.75% | [5] 30.1% | [6] 13.9%

CCN(CC)CCNC1=CC(=S)NC(C)(C)C1
inactive: [1] -13.7% | [2] 10.6% | [3] -2.6% | [4] -4.2% | [5] -1.9% | [6] -6.05%

CC(=O)Oc1c(OC(C)C)c(C)c(O[Si](C(C)C)(C(C)C)C(C)C)c2[nH]c3ccccc3c12
inactive: [1] 33.9% | [2] -5.05% | [3] -23.2% | [4] -10.9% | [5] -12.4% | [6] -29.7%

ONC1=Nc2cc(Cl)ccc2C(=S)N2CSCC12 (configuration not stated)
inactive: [1] 1.55% | [2] 18.6% | [3] -0.25% | [4] 0.45% | [5] -9.8% | [6] 18.8%

COc1onc(C)c1CC(=O)O
inactive: [1] 2.7% | [2] 1.2% | [3] -7.3% | [4] -32.1% | [5] -8.65% | [6] 2.75%

CC1(CCOCc2ccccc2)NC(=O)NC1=O (configuration not stated)
inactive: [1] -32.2% | [2] -8.4% | [3] -44.4% | [4] -33% | [5] -13.2% | [6] -19.9%

CC(=O)NCc1cc2c3c(c1)CCCN3CCC2
inactive: [1] 6% | [2] -7.15% | [3] 4.15% | [4] -32.5% | [5] 0.1% | [6] -4.8%

COC(=O)/C(=C\c1ccccc1N)c1cc2c(cc1Br)OCO2
inactive: [2] 40.2% | [4] 41.4% | [5] 44.3% | [6] 68.1%
active: [1] 84.2% | [3] 82.4%

Brc1ccc(Br)s1
inactive: [1] -11.2% | [2] -0.1% | [3] -20.4% | [4] -38.3% | [5] 7.5% | [6] 0.4%

CS(=O)(=O)C(CCC(=O)c1cccs1)C(=O)c1ccccc1 (configuration not stated)
inactive: [1] -2.95% | [2] 3.25% | [3] -6.65% | [4] 1.85% | [5] 0.2% | [6] 14.4%

CCCCCCC(Br)CCCC (configuration not stated)
inactive: [1] 15.6% | [2] -8.85% | [3] 14% | [4] -15.2% | [5] -7.75% | [6] -4.9%

NC(=O)C1(c2cccs2)CCCC1
inactive: [1] 4.9% | [2] 3.4% | [3] 6.5% | [4] -26.1% | [5] -12.3% | [6] 26.2%

CC(C)=NNC(=O)c1ccccc1O
inactive: [1] 33.9% | [2] -7.7% | [3] 3.5% | [4] 2.3% | [5] 1.65% | [6] -10.2%

Cc1cc(Br)c(O)c(-c2cscn2)c1
inactive: [1] -17.6% | [2] -34.8% | [3] 11.8% | [4] 28.9% | [5] 16.8% | [6] 3%

S=c1[nH]nc(SCc2ccc(Cl)cc2Cl)c2[nH]cnc12
inactive: [1] -2.15% | [2] 1.4% | [3] 11.4% | [4] -32.4% | [5] -0.5% | [6] -6%

CCC(C)C(O)CC (configuration not stated)
inactive: [1] -9.5% | [2] -8.55% | [3] 2.3% | [4] 19.4% | [5] 7.6% | [6] -16.2%

CC(C)(C)C(=O)CC(=O)C(C)(C)C.CC(C)(C)C(=O)CC(=O)C(C)(C)C.CC(C)(C)C(=O)CC(=O)C(C)(C)C.[Co]
inactive: [1] -10.1% | [2] -8.95% | [3] 21.4% | [4] 16% | [5] -0.6% | [6] 0.15%

CN(C)CCCNc1ccnc2cc([N+](=O)[O-])ccc12
inactive: [1] 10.2% | [2] 3.3% | [3] 4.4% | [4] -4.1% | [5] -1.3% | [6] -17.1%

Cc1ccc(CN(CCO)Cc2ccccc2)cc1
inactive: [1] 1.75% | [2] 39% | [3] 28.1% | [4] 0.65% | [5] 43.1% | [6] 47.1%

CCCCNC(=O)CC
inactive: [1] 3.1% | [2] -11.2% | [3] 3% | [4] 4.85% | [5] 14.9% | [6] -1.95%

CCCC=Nc1ccccc1
inactive: [1] 8.3% | [2] 3.65% | [3] 14.5% | [4] -19.9% | [5] 10.8% | [6] 13.1%

O=C1CN(c2ccccc2)Cc2nc(Cl)ccc2N1
inactive: [1] 39.9% | [2] 7.45% | [3] 24.4% | [4] 17.4% | [5] 3.55%
active: [6] 72.5%

COc1c(Cl)c(Cl)c([N+](=O)[O-])c(Cl)c1Cl
inactive: [1] 40.4% | [2] 30.1% | [3] 35.5% | [4] 7.65% | [5] 37.9% | [6] 33.2%

CCNC1C2(CCCCC2)NC(=O)C12CCCCC2 (configuration not stated)
inactive: [1] -43.4% | [2] -10.9% | [3] -1.1% | [4] 12.1% | [5] -7.05% | [6] 2.65%
